Measured values published in ChEMBL document CHEMBL3988442, “University of Dundee, Small-Polar-MMV Screening Library” (2021).
For some of these results: Results with a measured potency or affinity are listed apart.

Assays:
Design in all cases: scale not given: direction of the effect not stated beside the values
[1] = biological target: Protein translocase subunit SecA (Escherichia coli (strain K12)) (UniProt P10408); experiment: Assay to Identify E. coli SecA ATPase Inhibitors; assay type: functional; details: 30 µM
[2] = biological target: T1, Ubiquitin-activating enzyme e1, putative (Leishmania donovani (strain BPK282A1)) (UniProt E9BSI1); experiment: Leishmania donovani Ubiquitin Activating Enzyme (LdE1); assay type: functional; details: 30 µM
T1 sequence (whole entry): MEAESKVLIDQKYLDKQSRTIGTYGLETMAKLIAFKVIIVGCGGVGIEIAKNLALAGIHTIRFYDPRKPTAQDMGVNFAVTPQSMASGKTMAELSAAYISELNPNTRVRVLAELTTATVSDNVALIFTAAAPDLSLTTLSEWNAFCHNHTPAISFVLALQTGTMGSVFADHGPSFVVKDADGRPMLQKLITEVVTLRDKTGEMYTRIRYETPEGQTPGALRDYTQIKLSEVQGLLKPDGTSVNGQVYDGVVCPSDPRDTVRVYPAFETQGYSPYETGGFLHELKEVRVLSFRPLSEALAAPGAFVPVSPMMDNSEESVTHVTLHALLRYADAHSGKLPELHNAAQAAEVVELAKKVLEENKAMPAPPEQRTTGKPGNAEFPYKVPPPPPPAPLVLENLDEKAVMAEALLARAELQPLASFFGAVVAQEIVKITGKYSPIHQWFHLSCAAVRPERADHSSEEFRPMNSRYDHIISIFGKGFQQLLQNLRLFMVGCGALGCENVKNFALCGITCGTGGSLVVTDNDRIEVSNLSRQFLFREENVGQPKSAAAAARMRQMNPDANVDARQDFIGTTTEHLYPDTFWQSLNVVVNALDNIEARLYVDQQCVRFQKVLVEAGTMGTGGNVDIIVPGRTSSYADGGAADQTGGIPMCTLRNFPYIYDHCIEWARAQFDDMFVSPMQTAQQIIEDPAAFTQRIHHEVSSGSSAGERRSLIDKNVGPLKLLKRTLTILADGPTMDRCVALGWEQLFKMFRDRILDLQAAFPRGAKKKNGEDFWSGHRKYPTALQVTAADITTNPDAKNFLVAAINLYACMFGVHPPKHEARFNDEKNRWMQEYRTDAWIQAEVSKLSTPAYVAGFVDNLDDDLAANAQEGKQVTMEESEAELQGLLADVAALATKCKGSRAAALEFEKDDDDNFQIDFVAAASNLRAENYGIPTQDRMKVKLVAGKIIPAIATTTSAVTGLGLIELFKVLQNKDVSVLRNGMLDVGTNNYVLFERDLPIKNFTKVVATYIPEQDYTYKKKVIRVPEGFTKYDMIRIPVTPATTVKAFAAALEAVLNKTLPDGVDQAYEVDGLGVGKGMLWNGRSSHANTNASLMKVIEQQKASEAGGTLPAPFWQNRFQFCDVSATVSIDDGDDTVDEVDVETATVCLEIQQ

[3] = biological target: AMP-activated protein kinase, AMPK (Homo sapiens) (UniProt P54646+O43741+P54619+Q9UGJ0+Q9Y478+Q13131+Q9UGI9); experiment: AMP-dependent Kinase enzyme assay. An in vitro enzyme assay that detects ADP turnover that is directly proportional to AMPK activity. This uses naive AMPK that is activated during the assay with MK-8722; assay type: functional; details: 30 µM
[4] = biological target: Sialic acid-binding Ig-like lectin 9 (Homo sapiens) (UniProt Q9Y336); experiment: Hs-Siglec9 ALPHAscreen SOP 20170721; details: 10 µM
Trypanosoma cruzi = experiment: Trypanosoma cruzi phosphomannomutase and mannose-1-phosphate guanylyltransferase assay; assay type: functional; details: 10 µM
[5] = biological target: T2, Arginase-2, mitochondrial (Homo sapiens) (UniProt P78540); experiment: in vitro enzyme assay to detect the production of urea directly proportional to the activity of Arginase II; assay type: functional; details: 33.3 µM; further: in the data most compounds retested in dose-response had high values
T2 sequence (whole entry): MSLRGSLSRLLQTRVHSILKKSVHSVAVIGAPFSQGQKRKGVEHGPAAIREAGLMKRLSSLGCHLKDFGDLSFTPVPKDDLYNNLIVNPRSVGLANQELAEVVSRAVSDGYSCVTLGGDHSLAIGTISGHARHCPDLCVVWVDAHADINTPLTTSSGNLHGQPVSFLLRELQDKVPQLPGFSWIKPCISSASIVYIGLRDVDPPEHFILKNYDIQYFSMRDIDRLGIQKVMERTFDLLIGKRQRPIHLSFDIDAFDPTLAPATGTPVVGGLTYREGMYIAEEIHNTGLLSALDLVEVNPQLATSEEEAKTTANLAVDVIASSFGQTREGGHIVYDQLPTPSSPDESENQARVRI

[6] = biological target: T3, Proteasome subunit beta (Trypanosoma cruzi) (UniProt O96673); experiment: Trypanosoma cruzi proteasome chymotrypsin-like activity (TcProtChymo) assay.; further: in the data most compounds retested in dose-response had high values; assay type: functional; details: 9.37 µM
T3 sequence (whole entry): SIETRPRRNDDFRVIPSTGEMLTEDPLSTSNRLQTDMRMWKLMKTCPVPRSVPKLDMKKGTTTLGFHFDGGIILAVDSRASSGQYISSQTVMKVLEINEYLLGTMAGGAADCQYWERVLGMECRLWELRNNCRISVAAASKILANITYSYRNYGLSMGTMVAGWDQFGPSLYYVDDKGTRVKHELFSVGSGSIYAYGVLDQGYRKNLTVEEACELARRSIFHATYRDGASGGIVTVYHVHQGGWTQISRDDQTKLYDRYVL

Homo sapiens = organism: Homo sapiens; experiment: To identify inhibition of the IFN signalling (Jak-Stat) pathway via expression of an eGFP reporter gene under the control of an IFN-stimulated response element (ISRE) containing MxA promoter.; assay type: functional; details: 30 µM
[7] = biological target: T4, Tyrosyl-tRNA synthetase, putative (Trypanosoma cruzi (strain CL Brener)) (UniProt Q4DSP6); experiment: Trypanosoma cruzi tyrosyl tRNA synthetase (TcYRS) _High Tyrosine SOP; assay type: functional; details: 30 µM; further: in the data most compounds retested in dose-response had high values
T4 sequence (whole entry): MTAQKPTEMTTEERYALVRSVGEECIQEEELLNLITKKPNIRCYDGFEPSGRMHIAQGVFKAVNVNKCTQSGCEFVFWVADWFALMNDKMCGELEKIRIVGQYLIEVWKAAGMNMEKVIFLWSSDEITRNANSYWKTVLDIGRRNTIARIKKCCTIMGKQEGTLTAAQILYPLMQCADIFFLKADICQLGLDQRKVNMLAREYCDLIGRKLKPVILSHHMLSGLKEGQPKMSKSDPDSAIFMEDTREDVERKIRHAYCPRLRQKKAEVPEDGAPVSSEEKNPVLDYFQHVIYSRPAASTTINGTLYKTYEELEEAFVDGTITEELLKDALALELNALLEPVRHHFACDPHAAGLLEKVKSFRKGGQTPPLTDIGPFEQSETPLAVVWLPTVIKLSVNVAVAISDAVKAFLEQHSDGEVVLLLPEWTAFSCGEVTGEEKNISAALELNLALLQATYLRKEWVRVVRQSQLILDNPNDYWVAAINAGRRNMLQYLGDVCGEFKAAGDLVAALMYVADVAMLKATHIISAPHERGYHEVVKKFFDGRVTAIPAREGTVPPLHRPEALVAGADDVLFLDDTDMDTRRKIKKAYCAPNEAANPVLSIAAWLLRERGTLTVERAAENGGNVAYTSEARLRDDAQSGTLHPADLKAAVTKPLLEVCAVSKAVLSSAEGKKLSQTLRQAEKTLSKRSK

[8] = biological target: T4, Tyrosyl-tRNA synthetase, putative (Trypanosoma cruzi (strain CL Brener)); experiment: Trypanosoma cruzi tyrosyl tRNA synthetase (TcYRS) SOP; assay type: functional; details: 30 µM
[9] = biological target: Chromo domain-containing protein 1 (Saccharomyces cerevisiae (strain ATCC 204508 / S288c) (Baker's yeast)) (UniProt P32657); experiment: ScCHD-1 Enzyme Inhibition Assay; assay type: functional; details: 30 µM; further: in the data most compounds retested in dose-response had high values
Sequence of Chromo domain-containing protein 1 (Saccharomyces cerevisiae (strain ATCC 204508 / S288c) (Baker's yeast)) (P32657 whole entry, the tested form may be a part): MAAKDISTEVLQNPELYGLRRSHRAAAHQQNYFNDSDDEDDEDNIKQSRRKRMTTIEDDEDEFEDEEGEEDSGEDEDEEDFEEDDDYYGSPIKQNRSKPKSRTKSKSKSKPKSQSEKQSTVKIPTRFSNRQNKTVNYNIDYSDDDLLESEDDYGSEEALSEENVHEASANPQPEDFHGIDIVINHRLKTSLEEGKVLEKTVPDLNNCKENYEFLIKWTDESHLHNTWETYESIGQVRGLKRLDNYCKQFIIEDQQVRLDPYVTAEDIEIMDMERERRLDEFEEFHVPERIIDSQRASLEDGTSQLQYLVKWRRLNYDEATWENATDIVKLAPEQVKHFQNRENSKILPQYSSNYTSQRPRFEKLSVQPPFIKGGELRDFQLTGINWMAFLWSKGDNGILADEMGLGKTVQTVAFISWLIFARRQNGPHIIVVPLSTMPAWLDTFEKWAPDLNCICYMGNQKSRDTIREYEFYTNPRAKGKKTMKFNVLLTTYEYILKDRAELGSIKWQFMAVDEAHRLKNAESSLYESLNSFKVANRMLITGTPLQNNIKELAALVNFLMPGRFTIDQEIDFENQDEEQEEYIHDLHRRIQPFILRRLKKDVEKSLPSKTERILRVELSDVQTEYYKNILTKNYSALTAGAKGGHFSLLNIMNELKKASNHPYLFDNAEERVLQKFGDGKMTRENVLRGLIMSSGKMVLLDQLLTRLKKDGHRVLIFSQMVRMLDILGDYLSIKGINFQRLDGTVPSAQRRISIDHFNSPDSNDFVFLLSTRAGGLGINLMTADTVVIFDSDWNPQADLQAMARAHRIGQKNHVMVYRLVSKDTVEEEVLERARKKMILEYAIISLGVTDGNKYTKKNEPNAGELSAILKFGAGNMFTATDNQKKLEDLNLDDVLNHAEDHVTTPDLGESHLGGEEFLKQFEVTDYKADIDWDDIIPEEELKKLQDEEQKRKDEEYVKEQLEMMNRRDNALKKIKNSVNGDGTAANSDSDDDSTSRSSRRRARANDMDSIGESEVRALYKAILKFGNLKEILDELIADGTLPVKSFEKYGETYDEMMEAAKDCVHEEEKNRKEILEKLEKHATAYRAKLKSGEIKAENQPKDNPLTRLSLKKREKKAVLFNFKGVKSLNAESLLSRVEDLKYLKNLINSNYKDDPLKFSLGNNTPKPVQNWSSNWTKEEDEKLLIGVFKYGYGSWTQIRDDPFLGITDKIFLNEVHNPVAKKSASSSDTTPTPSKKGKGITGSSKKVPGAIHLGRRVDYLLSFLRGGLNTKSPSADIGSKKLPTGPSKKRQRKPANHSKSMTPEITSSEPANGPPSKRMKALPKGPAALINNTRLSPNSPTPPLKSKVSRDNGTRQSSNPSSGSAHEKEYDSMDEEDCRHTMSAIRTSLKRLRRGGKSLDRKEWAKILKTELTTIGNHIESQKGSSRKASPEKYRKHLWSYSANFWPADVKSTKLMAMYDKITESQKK

Sequence of Sialic acid-binding Ig-like lectin 9 (Homo sapiens) (Q9Y336 whole entry): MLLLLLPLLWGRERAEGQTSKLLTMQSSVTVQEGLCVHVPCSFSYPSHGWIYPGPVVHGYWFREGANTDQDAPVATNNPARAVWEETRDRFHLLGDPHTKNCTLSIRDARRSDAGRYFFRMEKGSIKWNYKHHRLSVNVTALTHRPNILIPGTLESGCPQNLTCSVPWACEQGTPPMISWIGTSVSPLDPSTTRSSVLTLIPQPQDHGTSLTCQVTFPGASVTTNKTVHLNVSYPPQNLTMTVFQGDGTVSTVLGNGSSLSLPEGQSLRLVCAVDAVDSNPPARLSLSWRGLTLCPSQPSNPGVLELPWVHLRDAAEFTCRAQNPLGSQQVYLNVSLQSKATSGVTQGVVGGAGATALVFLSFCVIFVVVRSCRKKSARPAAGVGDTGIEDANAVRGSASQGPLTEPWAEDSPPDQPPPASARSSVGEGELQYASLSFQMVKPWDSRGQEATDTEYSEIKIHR
Sequence of Protein translocase subunit SecA (Escherichia coli (strain K12)) (P10408 whole entry): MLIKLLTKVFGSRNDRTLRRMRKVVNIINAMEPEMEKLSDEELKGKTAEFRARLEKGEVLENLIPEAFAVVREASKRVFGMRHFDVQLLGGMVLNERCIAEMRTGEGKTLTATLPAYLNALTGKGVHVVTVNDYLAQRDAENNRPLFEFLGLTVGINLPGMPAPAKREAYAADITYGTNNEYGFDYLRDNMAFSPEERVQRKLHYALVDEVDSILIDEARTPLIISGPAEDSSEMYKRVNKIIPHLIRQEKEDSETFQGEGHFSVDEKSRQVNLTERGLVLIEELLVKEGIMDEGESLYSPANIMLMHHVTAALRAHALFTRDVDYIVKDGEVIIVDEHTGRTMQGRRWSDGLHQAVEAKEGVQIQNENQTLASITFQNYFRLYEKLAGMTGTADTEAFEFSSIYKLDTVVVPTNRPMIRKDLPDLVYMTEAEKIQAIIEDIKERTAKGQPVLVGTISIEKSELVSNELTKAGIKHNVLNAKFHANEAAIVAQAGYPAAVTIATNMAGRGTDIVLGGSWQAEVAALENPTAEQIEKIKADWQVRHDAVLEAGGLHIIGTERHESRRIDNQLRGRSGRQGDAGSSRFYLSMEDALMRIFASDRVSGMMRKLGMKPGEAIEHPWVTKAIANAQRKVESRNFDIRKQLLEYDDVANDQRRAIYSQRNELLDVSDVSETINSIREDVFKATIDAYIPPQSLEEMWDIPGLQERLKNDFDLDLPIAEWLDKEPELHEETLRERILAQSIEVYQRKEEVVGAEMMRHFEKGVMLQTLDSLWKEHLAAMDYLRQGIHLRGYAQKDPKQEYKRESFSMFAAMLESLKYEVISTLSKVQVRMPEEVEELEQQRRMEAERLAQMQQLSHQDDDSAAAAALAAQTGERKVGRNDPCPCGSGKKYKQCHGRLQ

| SMILES | Percent Effect [1] [%] | Percent Effect [2] [%] | Percent Effect [3] [%] | Percent Effect [4] [%] | Percent Effect (Trypanosoma cruzi) [%] | Percent Effect [5] [%] | Percent Effect [6] [%] | Percent Effect (Homo sapiens) [%] | Percent Effect [7] [%] | Percent Effect [8] [%] | Percent Effect [9] [%] |
| --- | --- | --- | --- | --- | --- | --- | --- | --- | --- | --- | --- |
| CNS(=O)(=O)c1ccc(C(=O)N2CCCC(n3cccn3)C2)cc1 (stereo not given) | -7.19 | 13.2 | -7.33 | 8.86 | 4.89 | -4.21 | 2.17 | 1.3 | 3.43 | 17.1 | -14.7 |
| Cc1ccc(F)cc1NC(=O)NCC(C)N1CCOCC1 (stereo not given) | -1.78 | 18.9 | 0.541 | -0.431 | 0.391 | 1.25 | 9.55 | 14.3 | 11.9 | 18.3 | 3.74 |
| CCNc1cc2c(nn1)CCN(C(=O)Cc1noc3ccccc13)C2 | -6.38 | 13.2 | -1.77 | 6.44 | 5.51 | 0 | -3.47 | 5.21 | 4.43 | 16.1 | -4.69 |
| c1ccc2oc(CCCN3CCOC(Cn4cccn4)C3)nc2c1 (stereo not given) | -3.85 | 5.2 | 0.772 | 0.668 | 6.56 | -3.16 | 0.889 | 7.24 | 0 | 7.06 | 5.28 |
| O=C1CCSCC(C(=O)N2CCOCC2)N1 (stereo not given) | -5.1 | 2.74 | -1.73 | -8.51 | -2.74 | -0.455 | 5.5 | 16 | 2.15 | 7.5 | 0.585 |
| CN(Cc1nccn1CC(F)(F)F)C(=O)c1ccc(F)cc1F | -4.89 | 5.26 | 5.36 | 6.23 | -5.16 | -5.92 | 12.8 | -12.9 | 6.38 | 7.79 | 3.79 |
| CCc1cccc(N2CCC(NC(=O)c3cc[nH]n3)CC2)c1 | -4.19 | 6.33 | 8.15 | -6.72 | -3.59 | -5.38 | 11.2 | 28.6 | 2.08 | 5.06 | -20.9 |
| O=C(C(CNCc1ccncc1)c1ccccc1)N1CCOCC1 (stereo not given) | 0.622 | 5.2 | 0.193 | 1.44 | -6.59 | -8.28 | 18.3 | 17.2 | 3.23 | 11.1 | -2.54 |
| Clc1ccccc1C1(c2ccnc(-c3ccncc3)n2)CCNCC1 | -0.572 | 7.79 | 3.38 | 10.4 | -2.26 | -8.28 | 17 | 16.3 | 6.45 | 13.6 | 2.54 |
| CC(C)N(C)C(=O)C1=NOC2(CCN(C(=O)c3ccncc3)C2)C1 (stereo not given) | -3.37 | 2.74 | -0.462 | -1.1 | -1.79 | -5.19 | 12.6 | 1.3 | 1.04 | 6.17 | -0.614 |
| COc1cccc(F)c1C(=O)N1C[C@@H](CN(C)CCO)[C@@H](CO)C1 | -8.11 | 5.2 | -2.26 | 3.34 | -2.26 | -5.52 | 2.16 | -11 | 2.15 | 8.64 | -0.727 |
| CC1c2ncc(CNC(=O)C3CC3)n2CCN1Cc1cnn(C)c1 (stereo not given) | -0.181 | 8 | -3.48 | -1.35 | 6.56 | -55.4 | 13.8 | 5.07 | 3.12 | 12.5 | -7.95 |
| COc1ccc(OCc2sc(C3(O)CCCNCC3)nc2C)cc1 (stereo not given) | -4.47 | 9.46 | 3.29 | 4.34 | -1.58 | 3.48 | 4.52 | 2.06 | 3.23 | 6.49 | -17.3 |
| COc1cc2nc(C)n(CC(=O)NCCCN(C)C)c(=O)c2cc1OC | -0.823 | 20 | -6.34 | -3.21 | 4.13 | -2.99 | 17.4 | 12.2 | 6.35 | 15.4 | -9.62 |
| CN(Cc1cccnc1)CC1CCCN1c1cccnn1 (stereo not given) | 4.47 | 18.2 | -2.81 | -14.9 | -5.58 | 0.21 | 13.7 | 27.4 | 7.62 | 18.8 | -18.6 |
| OCC1CCCN1c1cc(N2CCN(c3ccccn3)CC2)ncn1 (stereo not given) | -1.51 | 2.6 | 5.09 | 12.8 | -1.27 | 3.58 | 0.889 | 13.3 | 5.71 | 7.06 | -17.6 |
| Cc1cc(NC(=O)NCC(O)c2ccc(Cl)cc2Cl)n(C)n1 (stereo not given) | -2.82 | -2.63 | 1.15 | 8.57 | 0.376 | -0.383 | -2.17 | -20.8 | -0.49 | -75.6 | -5.69 |
| Cn1ccnc1N1CCN(C(=O)Cc2ccc(F)cc2)CC1 | -3.69 | 13 | 5.01 | 3.61 | 2.86 | 0.645 | 17.6 | 14.3 | 6.35 | 11.5 | -9.3 |
| Cc1cc(C)n(C2CCCN(C(=O)Cc3csc(C)n3)C2)n1 (stereo not given) | -3.62 | 0 | -2.28 | 17.5 | 6.7 | 1.9 | 4.34 | -6.53 | 4.43 | -3.8 | -6.83 |
| OCC1CCCN1c1cc(N2CCC(OC3CCCC3)CC2)ncn1 (stereo not given) | -0.479 | 23.4 | -10.1 | -5.43 | 3.04 | 2.32 | 15.8 | -7.13 | 7.62 | 23.5 | -22.6 |
